The subject of assay [1] is Zika virus NS2B-NS3 protease (unlinked complex). Briefly: Primary screen GU Rhodamine qHTS for Zika virus inhibitors: Unlinked NS2B-NS3 protease assay (AID 1347159). Further: nearly all actives have a fitted effect of over 60% in size. The gist of the method: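 Percent inhibition came from the 15-min rise in Rhodamine110 fluorescence (1.5 microM substrate, ~15% conversion), normalized to no-inhibitor and no-enzyme wells and Hill-fitted. Unlinked protease, 25 nM, pH 8.0 Tris buffer; compounds up to 114 microM, 15-min preincubation.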

Assay [2] deals with Zika virus NS2B-NS3 protease (linked construct). Briefly: Primary screen NINDS Rhodamine qHTS for Zika virus inhibitors (AID 1347160). Further: nearly all actives have a fitted effect of over 55% in size. The method, boiled down: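 Rhodamine110-peptide cleavage (1.5 µM substrate) by 25 nM linked NS2B-NS3 enzyme at pH 8.0 (Tris, Tween 20), after 15 min RT preincubation with compounds; 15-min fluorescence change normalized to controls and Hill-fitted.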

Inconclusive results are not listed. The source made the active and inactive calls. The call rests on the fitted dose curve; in most records, active means well fitted inhibition curve with a large enough effect; inconclusive means small, poorly fitted or top-dose-only effect; inactive means no such curve, though single readings can be large or run the other way.
On the % scale 0 is the no-effect control and ±100 the full control effect; potency means the concentration at half of the fitted maximal effect.

In the case of `Cc1cccc(Oc2cnc(=O)[nH]c2)c1`, the Potency entry in assay [1] and in assay [2] was “inactive” throughout.

With `Cn1ncnc1COc1nn2c(-c3cc(F)ccc3F)nnc2cc1C(C)(C)C`, the Potency entry in assay [1] and in assay [2] was “inactive” in each case.

Regarding `O=C(O)/C=C/c1cc2c(cc1O[C@@H]1O[C@H](CO)[C@@H](O)[C@H](O)[C@H]1O)OCO2`, the Potency entry in assay [1] and in assay [2] was “inactive” each time.

With `CCC(C)C(=O)OC1CC(C)C=C2C=CC(C)C(CCC(O)CC(O)CC(=O)O)C21` (centres undefined), the Potency entry in assay [1] and in assay [2] was “inactive” throughout.

For the compound `COc1cccc(-c2cc(NCc3ccc4c(c3)OCO4)nc(N)n2)c1`, the Potency result in assay [1] and in assay [2] was “inactive” in each case.

Regarding `C=CC1(C)CC(OC(=O)/C(C)=C\COC(C)=O)C(C(=C)C(=O)O)C(O)C1C(=C)CO` (centres undefined), the Potency entry in assay [1] and in assay [2] was “inactive” each time.

As to `Cc1nc(Nc2n[nH]c3c2CN(C(=O)NC(CN(C)C)c2ccccc2)C3(C)C)c2sccc2n1` (centres undefined), the Potency result in assay [1] and in assay [2] was “inactive” throughout.

For `Cc1ccc(C(=O)N(CCCN)C(c2nc3cc(Cl)ccc3c(=O)n2Cc2ccccc2)C(C)C)cc1` (centres undefined), the Potency result in assay [1] and in assay [2] was “inactive” in each case.

As for `Fc1ccc2nc(CCC#Cc3ccccn3)cn2c1`, the Potency result in assay [1] and in assay [2] was “inactive” throughout.

On to `CN(C)c1nc(NC2CCC(NC(=O)c3ccc(F)c(F)c3)CC2)nc2ccccc12` (centres undefined), for which the Potency result in assay [1] and in assay [2] was “inactive” in each case.

On to `COc1ccc([C@H]2CNC(=O)C2)cc1OC1CCCC1`, for which the Potency entry in assay [1] and in assay [2] was “inactive” throughout.

Turning to `N#Cc1ccc2[nH]cc(CCCCN3CCN(c4ccc5oc(C(N)=O)cc5c4)CC3)c2c1`, the Potency result in assay [1] and in assay [2] was “inactive” in each case.

`COC1CC(OC2CCC3(C)C(=CCC4C3C(OC(C)=O)C(OC(=O)/C=C/c3ccccc3)C3(C)C(C(C)O)CCC43O)C2)OC(C)C1OC1CC(OC)C(OC2OC(C)C(OC3OC(CO)C(O)C(O)C3O)C(OC)C2O)C(C)O1` (centres undefined): the activity change, negative = inhibition in assay [1] was 0.295% [at 19.1 µM] (inactive); in assay [2] it was 23.5% [at 10.7 µM] (inactive).

In the case of `C=C1C(=O)O[C@@H]2C[C@H](C)[C@@]3(O)C=C(C(C)=O)[C@]4(CC3C[C@H]12)C(=O)O[C@H]1C[C@@H](C)C(CCC(C)=O)=CC[C@H]14` (some centres undefined), the Potency entry in assay [1] and in assay [2] was “inactive” in each case.

For `O=C1NC(=O)C(c2cn(-c3ccccc3)nc2-c2ccc(F)cc2)N1` (centres undefined), the Potency result in assay [1] and in assay [2] was “inactive” in each case.

Turning to `Cc1ccc(NC(=O)c2ccc(CN3CC[C@H](N(C)C)C3)c(C(F)(F)F)c2)cc1Nc1nccc(-c2cncnc2)n1`, the Potency result in assay [1] and in assay [2] was “inactive” throughout.

As for `C=CC1C(OC2OC(CO)C(O)C(O)C2O)OC=C(C(=O)OC)C1CC(=O)OCC1C(C)C(O)CC1C(CO)COC(=O)CC1C(C(=O)O)=COC(OC2OC(CO)C(O)C(O)C2O)/C1=C\C` (centres undefined), the Potency entry in assay [1] and in assay [2] was “inactive” in each case.

For the compound `c1cc(OCCCN2CCCCC2)ccc1CN1CCCCC1`, the Potency result in assay [1] and in assay [2] was “inactive” each time.

`Cc1cc(C)cc(C(=O)NOCCCCCC(=O)NO)c1`: the Potency entry in assay [1] and in assay [2] was “inactive” throughout.

On to `CC(=O)O[C@@H]1[C@H](O[C@@H]2O[C@@H](CO)[C@H](O)[C@H]2O)[C@@H](O[C@@H]2O[C@@H](C)[C@H](O[C@@H]3OC[C@@H](O)[C@H](O)[C@H]3O)[C@@H](O)[C@H]2O)[C@H](OC(=O)[C@]23CCC(C)(C)C[C@H]2C2=CCC4[C@@]5(C)CC[C@H](O[C@@H]6O[C@H](C(=O)O)[C@@H](O)[C@H](O)[C@H]6O[C@@H]6O[C@H](CO)[C@H](O)[C@H](O)[C@H]6O)[C@@](C)(C=O)C5CC[C@@]4(C)[C@]2(C)CC3)O[C@@H]1C` (some centres undefined), for which the activity change, negative = inhibition was 10.7% [at 19.1 µM] (inactive) in assay [1] and -19.7% [at 10.7 µM] (inactive) in assay [2].

Consider `CC(=O)NCC(=O)N1C2CCC1c1cc(Nc3ncc(C(F)(F)F)c(NC4CCC4)n3)ccc12` (centres undefined), for which the Potency result in assay [1] and in assay [2] was “inactive” each time.

On to `COC(=O)CC(O)CC(O)/C=C/c1c(C)ccc2c1C(O)CC(C)C2` (centres undefined), for which the Potency result in assay [1] and in assay [2] was “inactive” each time.

With `COc1c2c(c(C)c3c1C(=O)OC3)O[C@@]1(C)CC(O)C(C(C)(C)O)[C@](C)(CCC(=O)O)[C@H]1C2` (some centres undefined), the Potency result in assay [1] and in assay [2] was “inactive” each time.

On to `C[C@@H]1O[C@@H](O[C@H]2[C@H](O)[C@@H](C(=O)O)O[C@@H](O[C@H]3CC[C@@]4(C)C(CC[C@]5(C)C4CC=C4C6CC(C)(C)CC[C@]6(C(=O)O)CC[C@]45C)C3(C)C)[C@@H]2O[C@@H]2OC[C@@H](O)[C@H](O)[C@H]2O)[C@H](O)[C@H](O)[C@H]1O` (some centres undefined), for which the Potency in assay [1] was 8.91 µM (active); in assay [2], 3.1 µM (active).

For `C=C1CCC2C(C(C)(C)O)CCC2(C)CC(O)C(=C)CCC1O` (centres undefined), the Potency result in assay [1] and in assay [2] was “inactive” throughout.

As to `c1cn2cc(-c3ccc4cn[nH]c4c3)nc(Nc3ccc(N4CCOCC4)cc3)c2n1`, the Potency entry in assay [1] and in assay [2] was “inactive” throughout.

Regarding `C=C(C)C(=O)O[C@H]1CC2=CC(C/C(C)=C\[C@H]3OC(=O)C(=C)[C@H]13)OC2=O` (some centres undefined), the Potency entry in assay [1] and in assay [2] was “inactive” throughout.
